Screening data as filed in PubChem.
Mito fusion yeast = qHTS Assay for Small Molecule Inhibitors of Mitochondrial Division or Activators of Mitochondrial Fusion; Potency, µM (series often up to 46.1 µM), inactives show at the top dose growth rescue (activation), hits mostly activators; 320,000 tested, 0.23% active; S. cerevisiae fusion-defective mutant growth rescue, CellTiterGlo 48 h; note: % of control where 0% means no effect; nearly all actives have a fitted effect of over 45% in size
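Read-out: ATP-based luminescence (CellTiterGlo, 10 min ambient) reporting growth of fusion-defective ts yeast after 48 hours at 37C on glycerol/ethanol YPEG medium in the presence of compound.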
A-T KAP1 phos = qHTS Assay for Identifying a Potential Treatment of Ataxia-Telangiectasia | F2112 A-T fibroblasts, KAP-1 phosphorylation AlphaLISA; neocarzinostatin DNA damage 30 min before lysis | Potency, µM (top dose mostly 57.5 µM), inactives show top-dose activation, actives largely listed as activators | 320,000 tested, 0.19% active; note: % of control where 0% means no effect; nearly all actives have a fitted effect of over 45% in size
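ATM-like activity read as KAP-1 phosphorylation via AlphaLISA donor/acceptor antibody pairs after lysis and 6 hr at 25C. Cells were ATM-null patient fibroblasts (F2112, hTERT), dosed 60 min, then exposed to the DSB inducer NCS for 30 min.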
Eya2 phos inh = qHTS Assay for Inhibitors of the Phosphatase Activity of Eya2; Protein phosphatase EYA2 (Homo sapiens), O00167; recombinant Eya2, OMFP fluorescence dephosphorylation (OMFP is methylfluorescein phosphate); Potency, µM (doses to about 76.9 µM), for the others: at the highest dose activity, negative = inhibition, hits mostly inhibitors; 330,000 tested, 0.006% active; AID 488837, 2010; note: % is set by controls: 0 for no effect and ±100 for the full control effect
Target sequence (O00167 whole entry, looked up): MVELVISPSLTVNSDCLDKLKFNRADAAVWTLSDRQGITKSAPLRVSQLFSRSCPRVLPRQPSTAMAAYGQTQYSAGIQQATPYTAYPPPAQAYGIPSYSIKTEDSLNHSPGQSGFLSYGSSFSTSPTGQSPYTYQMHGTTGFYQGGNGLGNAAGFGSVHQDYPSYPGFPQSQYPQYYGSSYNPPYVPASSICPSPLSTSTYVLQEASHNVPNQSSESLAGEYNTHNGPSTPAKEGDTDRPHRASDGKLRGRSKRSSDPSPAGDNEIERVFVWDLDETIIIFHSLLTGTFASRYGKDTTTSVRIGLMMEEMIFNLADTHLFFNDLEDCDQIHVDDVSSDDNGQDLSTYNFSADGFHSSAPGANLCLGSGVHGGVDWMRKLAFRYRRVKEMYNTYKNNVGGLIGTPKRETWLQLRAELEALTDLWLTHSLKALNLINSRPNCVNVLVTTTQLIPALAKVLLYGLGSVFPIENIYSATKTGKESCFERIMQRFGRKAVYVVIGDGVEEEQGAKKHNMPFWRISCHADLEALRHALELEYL
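Eya2 protein (added as 0.2 uM solution) was preincubated with compound for 10 min at ambient temperature in 50 mM HEPES pH 7.5, 50 mM NaCl, 5 uM MgCl2, 0.05% BSA, 1 mM DTT. OMFP (added at 50 uM) then reacted 10 min; fluorescence read at 485/525 nm.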
N370S GC = qHTS Assay for Inhibitors and Activators of N370S glucocerebrosidase as a Potential Chaperone Treatment of Gaucher Disease. N370S GC spleen homogenate, 4MU-glucoside fluorescence. 330,000 tested, 0.092% active. Lysosomal acid glucosylceramidase (Homo sapiens), P04062. Potency, µM (titrated, usually from 59.4 µM), inactives show at the top dose activity change, negative = inhibition, actives largely listed as inhibitors;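 note: 0% = full enzyme activity and -100% = no enzyme basal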
* marks the source's active call; other numbers are inactive results; ! = not active in a repeat. A selection: hits, their analogues and other compounds. The true share with any hit is near 0.47%. Calls come from the whole dose curve; as a rule, active = well fitted curve in the direction sought with a large enough effect; inconclusive = small, poorly fitted or top-dose-only effect, or another doubt; inactive = no such curve, though single readings can be large; an effect the other way counts as inactive or inconclusive. Potency is the fitted concentration of half-maximal effect.

Results for CCn1cc(C(=O)NCc2ccccc2)c2ccccc21 ?
Mito fusion yeast: -15.5%; A-T KAP1 phos: 2.7%; Eya2 phos inh: 2.4%; N370S GC: 28.0%

What do the screens show for `COC(=O)C1=C(c2ccc(-c3ccccc3)c(F)c2)C[C@@H]2CC[C@H]1N2C(=O)NCC1CC1`?
Mito fusion yeast: 20µM*; A-T KAP1 phos: -21.5%; Eya2 phos inh: -33.1%

Results for O=[N+]([O-])c1ccc(Cl)cc1 ?
Mito fusion yeast: -11.2%; A-T KAP1 phos: 9.5%; Eya2 phos inh: -0.5%; N370S GC: -4.1%

Results for CN1C(=O)N(C)C(=O)C2(Cc3cc(NC(=O)c4ccccc4Cl)ccc3N3CCCC32)C1=O (stereo not given) ?
Mito fusion yeast: -0.2%; A-T KAP1 phos: -7.0%; Eya2 phos inh: 1.0%; N370S GC: -19.6%

How did CCOC(=O)C1(CCOc2ccccc2)CCN(Cc2cccc(O)c2)CC1 do in these assays?
Mito fusion yeast: -7.4%; A-T KAP1 phos: -0.5%; Eya2 phos inh: 3.0%; N370S GC: -15.5%

What do the screens show for `COCCNC(=O)c1c(N)n(CCC(C)C)c2nc3ccccc3nc12`?
Mito fusion yeast: -11.7%; Eya2 phos inh: -12.2%; N370S GC: inconclusive

How did CNC(=O)Nc1ccc(C(=O)N/N=C\C23CC[C@@H](O)CC2(O)CC[C@@H]2[C@@H]3CCC3(C)C(C4=CC(=O)OC4)CCC23O)cc1 (stereo not given in full) do in these assays?
Mito fusion yeast: 8.5%; A-T KAP1 phos: -2.0%; Eya2 phos inh: -5.3%; N370S GC: -1.0%

What do the screens show for `Nc1c(Cl)c(Cl)nc(C(=O)O)c1Cl`?
N370S GC: 15.0%

How did CSCc1nnc2n1-c1ccc(Cl)cc1C(c1ccccc1)=NC2 do in these assays?
Mito fusion yeast: 1.8%; A-T KAP1 phos: 3.2%; Eya2 phos inh: -0.5%; N370S GC: 2.2%

Results for CN(N=O)c1cc(O)ccc1O ?
Mito fusion yeast: 23.1µM*; Eya2 phos inh: -24.8%; N370S GC: -4.1%

How did CCCNC(=O)c1c(N)n(Cc2ccco2)c2nc3ccccc3nc12 do in these assays?
Mito fusion yeast: 2.8%; A-T KAP1 phos: 24.5%; Eya2 phos inh: -13.0%; N370S GC: 28.7%

What do the screens show for `NC(N)=NC(=O)c1nc(Cl)c(N)nc1N`?
Mito fusion yeast: 16.4µM*!; A-T KAP1 phos: -5.9%; Eya2 phos inh: 1.7%; N370S GC: inconclusive

What do the screens show for `N#C/C(=C/c1ccc(O)c(O)c1)C(N)=S`?
Mito fusion yeast: 20.6µM*; Eya2 phos inh: 5.0%

What do the screens show for `CCn1cc(C(=O)O)c(=O)c2ccc(C)nc21`?
Mito fusion yeast: 5.8µM*!; A-T KAP1 phos: 9.1%; Eya2 phos inh: 10.8%; N370S GC: 7.4%

How did CC(C)CCn1c(N)c(C(=O)NCc2cccs2)c2nc3ccccc3nc21 do in these assays?
Mito fusion yeast: -0.4%; A-T KAP1 phos: 28.2µM*; Eya2 phos inh: -17.5%; N370S GC: 16.1%

Results for O=C(c1ccccc1)C(CN1CCCC1)c1ccccc1 (stereo not given) ?
Mito fusion yeast: -12.9%; A-T KAP1 phos: 25.1µM*; Eya2 phos inh: 1.9%; N370S GC: -1.6%

How did CC(=O)N1CC(=O)Nc2ccc(Cl)cc2C1c1ccccc1 (stereo not given) do in these assays?
Mito fusion yeast: 8.2%; A-T KAP1 phos: 25.1µM*; Eya2 phos inh: -1.7%; N370S GC: -12.0%

What do the screens show for `CC1(C)CC(N(CCc2ccccc2)Cc2ccccc2)CCO1` (stereo not given)?
Mito fusion yeast: 6.1%; A-T KAP1 phos: 25.1µM*; Eya2 phos inh: -13.4%; N370S GC: -5.4%

What do the screens show for `CCCC1COC(Cn2cncn2)(c2ccc(Cl)cc2Cl)O1` (stereo not given)?
Mito fusion yeast: inconclusive; A-T KAP1 phos: -3.4%; Eya2 phos inh: 8.6%; N370S GC: -0.5%

How did Cc1cc(O)c2c(c1)C(=O)c1cc(O)cc(O)c1C2=O do in these assays?
Mito fusion yeast: 2.59µM*; Eya2 phos inh: -6.4%; N370S GC: 10.8%

What do the screens show for `COC(=O)C(O)(c1ccc(N(C)S(=O)(=O)c2ccccc2)cc1)C(F)(F)F` (stereo not given)?
Mito fusion yeast: 0.2%; A-T KAP1 phos: 17.7%; Eya2 phos inh: 13.6%; N370S GC: -2.5%

Results for Cc1nc2ccccc2c(=O)n1-c1ccccc1[N+](=O)[O-] ?
Mito fusion yeast: 0.4%; A-T KAP1 phos: -0.7%; Eya2 phos inh: -1.2%; N370S GC: -14.3%

Results for CCOc1cc2c(cc1OCC)-n1cccc1C(c1ccccc1OC)NC2 (stereo not given) ?
Mito fusion yeast: -22.2%; A-T KAP1 phos: -7.4%; Eya2 phos inh: 2.4%; N370S GC: -7.1%

Results for O=C(Nc1ccc(C(F)(F)F)cc1)OC1CN2CCC1CC2 (stereo not given) ?
Mito fusion yeast: -1.2%; A-T KAP1 phos: -1.2%; Eya2 phos inh: 7.4%; N370S GC: -4.4%

How did Nc1c(C(=O)NCC2CCCO2)c2nc3ccccc3nc2n1Cc1ccco1 (stereo not given) do in these assays?
Mito fusion yeast: inconclusive; A-T KAP1 phos: 20µM*; Eya2 phos inh: -4.7%; N370S GC: 11.3%

What do the screens show for `CN(C)C(=Nc1ccccc1)P(=S)(N(C)C)N(C)C`?
Mito fusion yeast: 0.1%; A-T KAP1 phos: 2.0%; Eya2 phos inh: 0.4%; N370S GC: 0.5%

What do the screens show for `CCOC(=O)C1=C(N)Oc2ccccc2C12C(=O)N(CC(=O)OC)C(CC(=O)OC)=C2C(=O)OC` (stereo not given)?
Mito fusion yeast: -4.7%; A-T KAP1 phos: -3.9%; Eya2 phos inh: -5.8%; N370S GC: 4.6%

What do the screens show for `CCN(CC)S(=O)(=O)N1CCC(C(=O)N2CCC3(CC2)OCCO3)CC1`?
Mito fusion yeast: 0.2%; A-T KAP1 phos: 2.2%; Eya2 phos inh: 1.7%; N370S GC: 2.7%

What do the screens show for `Cc1nccn1-c1c([N+](=O)[O-])c(=O)n(C)c2ccccc12`?
Mito fusion yeast: -8.9%; A-T KAP1 phos: 3.16µM*; Eya2 phos inh: 12.3%; N370S GC: 13.4%

What do the screens show for `CC(=O)N1CCN(c2ccc(OC[C@H]3CO[C@](Cn4ccnc4)(c4ccc(Cl)cc4Cl)O3)cc2)CC1`?
Mito fusion yeast: 0.411µM*!; A-T KAP1 phos: -7.5%; Eya2 phos inh: 2.2%; N370S GC: -4.1%

How did CCOC(=O)C1(CCOc2ccccc2)CCN(Cc2cnc(SC)nc2)CC1 do in these assays?
Mito fusion yeast: -5.3%; A-T KAP1 phos: -3.6%; Eya2 phos inh: 2.4%; N370S GC: 20µM*

What do the screens show for `CCn1nc(-c2ccccc2)nc2c(=O)n(C)c(=O)nc1-2`?
Mito fusion yeast: -18.1%; A-T KAP1 phos: 4.4%; Eya2 phos inh: 56.2µM*; N370S GC: -5.2%

What do the screens show for `COCCNC(=O)N1[C@H]2CC[C@@H]1C(C(=O)OC)=C(c1ccc(-c3ccccc3)c(F)c1)C2`?
Mito fusion yeast: 12.6%; A-T KAP1 phos: 3.3%; Eya2 phos inh: -6.5%
